A selection: hits, their analogues and other compounds. The true share with any hit is near 4%.
Gli-Sufu block = antagonists of Gli-Sufu signaling. Sufu-KO-LIGHT fibroblasts, Gli luciferase reporter luminescence. inhibition, % at 5 µM. hit rate 0.74% among 340,000. AID 588413;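 active = inhibition above about 55%, limit read from the data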;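 also: 0% = DMSO-treated cells and 100% = wells with medium but no cells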
Beta apoptosis = blocks beta cell apoptosis; hit rate 0.8% among 300,000; protection from apoptosis, % (no concentration beside the values); AID 435005; INS-1E cytokine-induced death, ATP luminescence, 48 h; percent of positive-control rescue, neutral wells zero;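 active = Every replicate reaches about 75%, or at least half do and their mean reaches it too, limit read from the data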;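 also: 0% = cytokine-treated negative control wells and 100% = positive control rescue; higher means more ATP so stronger rescue from cytokine killing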
CSC inhib = blocks cancer stem cells; cancer stem cell-like cells viability, luminescence; inhibition, % at 7.5 µM; hit rate 1.1% among 300,000; in the data active = inhibition above about 75%; tested in HMLE shEcad cells
PAX8 reporter = inhibitors of PAX8 transcriptional activity in RMG-I cells; RMG-I TPO-luciferase reporter, SteadyGlo, 24 h; inhibition, % at 12.6 µM; hit rate 1.2% among 360,000;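 active = mean replicate inhibition at least 60% with every replicate also reaching 60%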;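 also: luciferase light reporting Pax8 driven TPO promoter activity; plate controls were median of neutral control wells for no effect and mitoxantrone controls for full effect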
Mdm2-MdmX inh = human Mdm2/MdmX binding inhibition. SaOS-2 split-luciferase Mdm2/MdmX complementation, luminescence. O15151+Q00987. inhibition, % at 8 µM. hit rate 3% among 330,000;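 active = inhibition of at least 50% at 8 µM in the primary screen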
Target sequence (O15151 whole entry, looked up): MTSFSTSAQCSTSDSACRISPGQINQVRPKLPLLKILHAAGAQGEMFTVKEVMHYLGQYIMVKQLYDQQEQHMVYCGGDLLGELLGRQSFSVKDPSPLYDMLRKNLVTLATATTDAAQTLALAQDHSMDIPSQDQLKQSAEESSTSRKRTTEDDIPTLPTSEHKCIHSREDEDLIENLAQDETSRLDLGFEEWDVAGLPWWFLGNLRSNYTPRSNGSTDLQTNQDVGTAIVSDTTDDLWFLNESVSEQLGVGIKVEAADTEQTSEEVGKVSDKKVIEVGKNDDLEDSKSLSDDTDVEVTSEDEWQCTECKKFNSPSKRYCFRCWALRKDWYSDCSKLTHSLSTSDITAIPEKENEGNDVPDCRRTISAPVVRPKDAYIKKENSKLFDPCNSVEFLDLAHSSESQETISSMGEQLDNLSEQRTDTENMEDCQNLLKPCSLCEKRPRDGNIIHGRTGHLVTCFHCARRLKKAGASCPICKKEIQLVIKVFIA
Target sequence (Q00987 whole entry, looked up): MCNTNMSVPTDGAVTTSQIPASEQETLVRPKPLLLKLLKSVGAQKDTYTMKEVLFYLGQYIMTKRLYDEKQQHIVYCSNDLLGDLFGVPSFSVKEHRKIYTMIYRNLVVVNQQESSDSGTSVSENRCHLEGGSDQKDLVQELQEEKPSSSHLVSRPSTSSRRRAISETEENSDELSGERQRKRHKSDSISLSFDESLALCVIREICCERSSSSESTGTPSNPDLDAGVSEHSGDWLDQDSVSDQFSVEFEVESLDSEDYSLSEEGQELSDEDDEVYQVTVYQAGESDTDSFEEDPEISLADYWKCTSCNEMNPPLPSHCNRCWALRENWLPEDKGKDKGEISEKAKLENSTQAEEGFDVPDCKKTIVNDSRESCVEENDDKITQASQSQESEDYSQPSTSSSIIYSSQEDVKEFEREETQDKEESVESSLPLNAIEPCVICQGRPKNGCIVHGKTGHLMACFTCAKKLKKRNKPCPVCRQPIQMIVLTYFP
Shn3 3UTR inh = reduces Shn3 3'UTR luciferase signal in osteoblasts. inhibition, % at 12.5 µM. Clone20 osteoblast Shn3 3'UTR firefly luciferase, 24 h. hit rate 0.52% among 360,000. AID 588674;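 active = mean inhibition of at least 75% with every replicate also reaching 75%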;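 also: 0% = median of neutral control wells and 100% = pilot-screen positive control compound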
Gli-Sufu confirm = Gli-SUFU antagonism confirmation, single concentration; shares compounds with Gli-Sufu block; Sufu-KO-LIGHT cells, Gli luciferase reporter, luminescence; inhibition, % at 5 µM; hit rate 40% among 2,500; AID 602428;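 active = mean inhibition at 5 µM reaching about 45%, limit read from the data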;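 also: plate controls were DMSO-treated cells for no effect and wells lacking cells for full effect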
Gli cytotox = cytotoxicity counter-screen for Gli-SUFU antagonists; AID 651994; Sufu-KO-LIGHT cells cytotoxicity, ATP luminescence; hit rate 32% among 2,500; cytotoxicity, % at 5 µM; shares compounds with Gli-Sufu block;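 active = mean cytotoxicity at 5 µM above about 25%, limit read from the data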;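 also: cells exposed to compound overnight for roughly 16 to 18 hours; plate controls were DMSO wells with cells for no effect and medium without cells for full effect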
Wnt3a cs = inhibits Wnt3a reporter, counter-screen for Gli-SUFU antagonists; shares compounds with Gli-Sufu block; Wnt-LIGHT cells, Wnt3a-driven luciferase reporter, luminescence; inhibition, % at 6.25 µM; hit rate 20% among 2,500;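 active = mean inhibition above about 25%, limit read from the data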
Numbers without * were called inactive; . = no result shown.

SMILES	Gli-Sufu block	Beta apoptosis	CSC inhib	PAX8 reporter	Mdm2-MdmX inh	Shn3 3UTR inh	Gli-Sufu confirm	Gli cytotox	Wnt3a cs
Nn1c(CSc2nc3ccccc3o2)nnc1CSc1nc2ccccc2o1	94*	-4	-4	14	10	.	23	-3	11
CC(C)NC(=O)Nc1cccc2c1O[C@@H](CN(C)C(=O)Nc1cccc3ccccc13)[C@@H](C)CN([C@H](C)CO)C2=O	.	.	.	14	.	.	.	.	.
O=c1c2ccccc2c2ccccc2c(=O)n1Cc1cccnc1	59*	-6	6	.	-18	3	7	11	-6
CCc1cc(=O)oc2cc(C)cc(OCC(=O)N[C@@H](CSCc3ccccc3)C(=O)O)c12	57*	.	-12	.	15	7	23	-3	3
CN1c2ccc(C3=CCCCC3)cc2[C@@H]2[C@@H](CCN2C(=O)C2CCCC2)[C@H]1CO	.	.	.	-13	.	.	.	.	.
C[C@@H]1CN([C@@H](C)CO)C(=O)c2cc(NC(=O)Nc3ccc(F)cc3)ccc2O[C@@H](C)CCCCO[C@@H]1CN(C)S(=O)(=O)c1ccccc1	.	.	.	-13	.	.	.	.	.
Cc1ccn(CCSCC(=O)O)n1	53	.	-4	-3	2	-6	13	12	-7
O=c1cc(-c2ccccc2)[nH]c2ccc(F)cc12	7	19	-1	11	.	18	.	.	.
Cc1ccc(S(=O)(=O)N(C)C[C@H]2OCCCC[C@@H](C)Oc3ccc(NS(=O)(=O)c4c(C)noc4C)cc3C(=O)N([C@@H](C)CO)C[C@@H]2C)cc1	.	.	.	25	.	.	.	.	.
Cc1nn(C)cc1NC(=O)C[C@H]1CC[C@@H]2[C@@H](COc3ccc(NC(=O)C4CCC4)cc3C(=O)N2C)O1	.	.	.	-3	.	.	.	.	.
CC(C)N(C(=S)Nc1cccc(S(=O)(=O)N(C)C)c1)c1ccccc1	55	-7	-9	1	-2	4	12	1	-27
O=C(CN1CCOCC1)NCC[C@H]1CC[C@@H](NS(=O)(=O)c2ccc(F)cc2)[C@H](CO)O1	.	.	.	-18	.	.	.	.	.
COc1ccc(S(=O)(=O)NCC2CCCN(Cc3ccc(OC)cc3F)C2)cc1 (stereo not drawn)	60*	-1	-11	22	4	19	26	-5	-15
CO[C@H]1CN(C)C(=O)c2ccc(NC(=O)c3ccccc3)cc2OC[C@@H](C)NC[C@@H]1C	.	.	.	1	.	.	.	.	.
C[C@@H]1CN([C@H](C)CO)C(=O)c2cc(NC(=O)Cc3ccccc3)ccc2O[C@@H](C)CCCCO[C@@H]1CN(C)C(=O)C1CCCCC1	.	.	.	17	.	.	.	.	.
Cc1nc2ccc(NC(=O)c3ccccc3)cc2s1	-71	2	10	-197	-92	3	.	.	.
NC(=S)N/N=C/c1cccc(O)c1O	82*	41	-6	23	21	9	31	4	-19
CCC(=O)N1CCc2cc(S(=O)(=O)CCC(=O)Nc3ccc(CC)cc3)ccc21	4	6	-17	15	-3	13	.	.	.
COC(=O)c1sccc1NC(=O)/C=C/c1c(Cl)cccc1Cl	3	14	-4	.	12	-42	.	.	.
COc1ccc(CNC(=O)CN2CCC(NC(=O)c3ccc(OC)cc3)CC2)cc1	62*	.	.	12	12	5	26	11	-28
COc1ccc(-c2nc(CN3CCN(c4ncnc5ccccc45)CC3)c(C)o2)c(OC)c1	60*	44	-10	19	33	81	35	9	-3
COc1cc(C(=O)NNC(=O)c2ccc3ccccc3n2)cc(OC)c1OC	0	9	33	7	50	-17	.	.	.
CNC(=S)N/N=C/c1ccc(-c2cccc(C(=O)O)c2)o1	-42	22	15	-36	21	-51	.	.	.
Cc1noc(C)c1S(=O)(=O)N(C)C[C@@H]1OCCCC[C@@H](C)Oc2ccc(NC(=O)NC3CCCCC3)cc2C(=O)N([C@@H](C)CO)C[C@@H]1C	.	.	.	1	.	.	.	.	.
O=C(CN1CCN(Cc2ccccc2)CC1)Nc1nnc(C(F)(F)F)s1	63*	.	.	-2	-20	11	28	-3	-18
SMILES	Gli-Sufu block	Beta apoptosis	CSC inhib	PAX8 reporter	Mdm2-MdmX inh	Shn3 3UTR inh	Gli-Sufu confirm	Gli cytotox	Wnt3a cs
COc1ccc(CC(=O)N2CCCc3ccccc32)cc1OC	91*	-4	.	4	5	-5	18	5	-18
C[C@@H]1CN([C@H](C)CO)C(=O)c2cc(C#CC3CCCC3)cnc2O[C@@H]1CN(C)C(=O)Nc1ccccc1	.	.	.	-12	.	.	.	.	.
N#Cc1ccsc1NC(=O)CCN1CCN(C(c2ccccc2)c2ccccc2)CC1	53	0	32	23	-1	-9	21	0	-17
COc1ccc(CNC2CCN(Cc3ccccc3)CC2)cc1	58*	4	4	12	-9	11	18	8	-9
Cc1ccc(C(=O)N2CCCC(N(C)Cc3ccccc3)C2)s1 (stereo not drawn)	95*	-10	-6	-11	2	-14	23	-3	-29
O=C(CSCSCC(=O)NCC1CCCO1)NCC1CCCO1 (stereo not drawn)	96*	2	4	.	-20	-7	11	20	-16
Cc1ccc2c(c1)NCC(C(=O)NC1CCCCC1)O2 (stereo not drawn)	52	-1	-2	.	5	7	9	-4	-4
CCOC(=O)c1cccc(NC(=O)Nc2ccc(OCC)cc2)c1	-84	-1	10	-55	-51	3	.	.	.
CCC1=Nc2cc(C(=O)NCc3ccco3)ccc2Sc2ccc(Cl)cc21	52	3	55	41	42	-9	56*	52*	-20
Cc1cc(C)n(-c2nc3sc4c(c3c(=O)[nH]2)CCCC4)n1	.	50	.	.	.	.	.	.	.
Cc1nc2ccccc2c2oc(C(=O)N3CCC(N4CCCCC4)CC3)cc12	20	7	-12	.	-2	18	.	.	.
C[C@H](CO)N1C[C@H](C)[C@H](CN(C)Cc2ccc(Cl)c(Cl)c2)OCCCC[C@H](C)Oc2ccc(NS(C)(=O)=O)cc2C1=O	.	.	.	16	.	.	.	.	.
O=C(C[C@@H]1CC[C@@H]2[C@H](COC[C@H](O)CN2Cc2cccc(C(F)(F)F)c2)O1)NCc1ccncc1	.	.	.	12	.	.	.	.	.
O=C(Cc1ccccc1)Nc1ccccc1C(=O)N1CCCCC1	-2	.	-7	10	17	0	.	.	.
COc1ccccc1C(=O)N/C(=C\c1ccc(Br)cc1)C(=O)NCC(=O)O	97*	-4	3	-10	15	0	14	0	13
